In all, about 310,000 compounds went through this assay and about 14,000 (4.5%) showed an effect of 50% or more. The effect is printed as a negative number. The sample holds strong results, similar compounds and a random draw of the others, so the mix is not that of the screen.
Target: human ether-à-go-go-related gene (hERG) potassium channel (human, UniProt Q12809)
Test: primary screen, population patch clamp on CHO cells stably expressing hERG; higher = less effect of the substance
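Also: peak tail current of the secondary pulse compared with the same well before compound.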

human ether-à-go-go-related gene (hERG) potassium channel, sequence (Q12809 whole entry, looked up): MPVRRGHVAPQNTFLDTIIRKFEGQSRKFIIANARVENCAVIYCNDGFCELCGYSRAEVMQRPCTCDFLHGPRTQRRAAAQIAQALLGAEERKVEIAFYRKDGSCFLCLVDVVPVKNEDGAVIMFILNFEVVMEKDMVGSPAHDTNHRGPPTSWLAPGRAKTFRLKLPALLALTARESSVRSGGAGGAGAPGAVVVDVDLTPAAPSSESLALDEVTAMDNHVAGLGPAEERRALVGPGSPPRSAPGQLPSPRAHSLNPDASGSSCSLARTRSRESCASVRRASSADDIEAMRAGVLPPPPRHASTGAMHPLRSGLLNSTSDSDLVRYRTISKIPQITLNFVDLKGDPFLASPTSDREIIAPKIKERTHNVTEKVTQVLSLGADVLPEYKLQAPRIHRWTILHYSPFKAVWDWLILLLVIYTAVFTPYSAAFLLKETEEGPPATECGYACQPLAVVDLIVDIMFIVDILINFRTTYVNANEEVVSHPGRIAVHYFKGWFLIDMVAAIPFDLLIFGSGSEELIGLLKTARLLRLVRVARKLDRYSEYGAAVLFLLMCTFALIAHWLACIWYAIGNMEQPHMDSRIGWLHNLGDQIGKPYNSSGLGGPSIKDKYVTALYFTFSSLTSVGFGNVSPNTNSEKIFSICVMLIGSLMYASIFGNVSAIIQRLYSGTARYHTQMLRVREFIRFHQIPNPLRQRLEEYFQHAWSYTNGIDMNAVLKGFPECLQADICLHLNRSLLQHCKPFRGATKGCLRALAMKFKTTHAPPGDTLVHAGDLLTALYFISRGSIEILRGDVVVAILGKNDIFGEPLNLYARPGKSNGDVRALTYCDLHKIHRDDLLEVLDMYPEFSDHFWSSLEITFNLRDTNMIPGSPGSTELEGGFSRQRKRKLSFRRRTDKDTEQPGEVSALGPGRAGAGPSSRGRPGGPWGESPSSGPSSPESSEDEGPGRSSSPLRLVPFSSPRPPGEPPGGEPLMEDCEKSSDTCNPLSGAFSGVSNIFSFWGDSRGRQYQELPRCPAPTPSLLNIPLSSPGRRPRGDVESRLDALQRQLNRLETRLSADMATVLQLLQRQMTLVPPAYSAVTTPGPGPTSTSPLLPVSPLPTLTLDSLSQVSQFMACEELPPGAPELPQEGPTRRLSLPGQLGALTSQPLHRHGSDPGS

Row | SMILES | hERG current change (%, negative = inhibition) at 10uM [%]
1 | CCOC(=O)C1=C(C)NC(=O)NC1c1cc(Br)c(O)c(OC)c1 (centres unmarked) | -2.71
2 | O=C(Nc1ccnn1C1CCN(C/C=C/c2ccccc2)CC1)c1cccc(F)c1 | -70.9
3 | CC(C)CN1C=C2C(=O)C(C)(OC(=O)C3CCCC3)C(=O)C=C2C=C1c1ccsc1 (centres unmarked) | -0.438
4 | COc1cc(OC)c(OC)cc1CCC(C)NCCC(c1ccccc1)c1ccccc1.Cl (centres unmarked) | -71.1
5 | Cc1nc2ccccc2nc1CSc1nncs1 | 5.39
6 | Cc1onc(C(=O)N2CCOCC2)c1[N+](=O)[O-] | 19.8
7 | C=CCc1cccc(CNc2ccc(S(=O)(=O)Nc3nccnc3OC)cc2)c1O | -9.98
8 | CCCNC(=O)N1[C@H]2CC[C@@H]1C(C(=O)OC)=C(c1ccc(F)cc1OCc1ccccc1)C2 | -23.3
9 | C/C=C/c1cc(CN2CCN(c3ccccc3)CC2)c(O)c(OC)c1 | -32
10 | Cc1cccc(NC(=O)CC2NCCNC2=O)c1 (centres unmarked) | 8.94
11 | O=C(CN1C(=O)NC2(CCCC2)C1=O)OCc1cc(=O)n2cc(Br)ccc2n1 | 0.0178
12 | CC(=O)N1CCC(=NNc2ccc(S(=O)(=O)N3CCOCC3)cc2[N+](=O)[O-])CC1 | -18.2
13 | Cc1ccc(OCCC(=O)OCC(=O)c2c(N)n(C)c(=O)n(C)c2=O)cc1 | -58.3
14 | COC1=CC(=O)C[C@@H](C)[C@]12Oc1c(Cl)c(OC)cc(OC)c1C2=O | -9.99
15 | CC12CCC(C(=O)NC3CCCCC3)([C@H](Br)C1=O)C2(C)C (some centres unmarked) | 10.6
16 | COc1ccc(C2=NN(C(=O)CCC(=O)O)C(c3ccc(Br)cc3)C2)cc1 (centres unmarked) | 29.9
17 | CCOc1ccc(C(=O)N2CCN(c3ccccc3)CC2)cc1OCC | -32.4
18 | CCCCCn1c(CN2CCN(C(=O)OCC)CC2)nc2c1c(=O)n(C)c(=O)n2C | -34.6
19 | O=[N+]([O-])c1cccc(OCC(O)CN2CCN(S(=O)(=O)c3cc(Cl)ccc3Cl)CC2)c1 (centres unmarked) | -31.3
20 | C=CCN1C(=O)/C(=C2/Sc3ccccc3N2C)SC1=Nc1c(C)n[nH]c1C | -3.99
21 | O=C(Nc1ccccc1Cl)N1CCN(C/C=C/c2ccccc2)CC1 | -25.9
22 | Cc1ccc(OCC(O)Cn2c(=N)n(Cc3ccccc3)c3ccccc32)cc1.Cl (centres unmarked) | -81.6
23 | O=C(CNC(=O)c1ccccc1)OCC(=O)N1N=C(c2ccc(Cl)cc2)CC1c1ccco1 (centres unmarked) | -72.5

Row | SMILES | hERG current change (%, negative = inhibition) at 10uM [%]
24 | Cc1ccc(CN2CC(C(=O)N3CCN(S(=O)(=O)c4c(F)cccc4F)CC3)CC2=O)cc1 (centres unmarked) | -2.83
25 | Fc1cccc(Cl)c1-c1nnc2ccc(C(F)(F)F)cn12 | 10.9
26 | CC(=O)Nc1cccc(C(=O)Nc2ccc(S(=O)(=O)N3CCCCC3)cc2)c1 | -10.3
27 | Cc1ccc(OC(=O)c2ccc(S(=O)(=O)N(C)C)cc2)c(-n2nc3ccccc3n2)c1 | 3.83
28 | Cc1cc(OCC(=O)Nc2ccc(OCc3ccccc3)cc2)nc(C(C)C)n1 | 3.36
29 | COc1ccc(CNC(=O)C2(CC3CC(c4ccccc4)=NO3)CCN(C(=O)C3(C)CC3)CC2)cc1 (centres unmarked) | -67
30 | CCCCn1c(CN2CCN(C(=O)OCC)CC2)nc2c1c(=O)n(C)c(=O)n2C | -18.1
31 | COc1cccc(C(=O)NC2CCN(CC(=O)NCc3ccccc3OC)CC2)c1 | -10.7
32 | O=C(COC(=O)c1cccc2ccccc12)Nc1cccnc1Cl | 0.703
33 | COc1cc(/C=N/N2CCN(c3ccc(Cl)cc3)CC2)cc(OC)c1OC(C)=O | 9.63
34 | COc1cc(O)c(C(CCN2CCCC2)c2ccc3c(c2)OCO3)c(OC)c1 (centres unmarked) | -72.5
35 | NC(=O)COC(=O)c1c2c(nc3ccccc13)CCCC2 | -53.3
36 | CN(C)/C=C(/C(=O)c1ccc(Cl)c(Cl)c1)c1nnnn1-c1ccccc1 | 9.85
37 | CC(C)c1ccc(N2CC(C(=O)Nc3nccs3)CC2=O)cc1 (centres unmarked) | 1.98
38 | CCCOc1ccc(/C=N\NC(=O)CCc2n[nH]c(=O)[nH]c2=O)cc1OC | 2.51
39 | Cc1c(Br)c([N+](=O)[O-])nn1C(C)C(=O)N1CCc2ccccc2C1 (centres unmarked) | -13.4
40 | CC(C)n1c(=NC(=O)c2ccco2)c(C#N)cc2c(=O)n3ccccc3cc21 | -52.2
41 | Cc1ccc(OCC(=O)N(Cc2nnc(-c3ccccc3Cl)o2)C2CC2)cc1C | -44.1
42 | CC(=O)Nc1cccc(N/C(N)=N/c2nc(C)cc(C)n2)c1 | 4.87
43 | CCOc1ccc(NC(=O)c2sc3nc(C)nc(N4CCOCC4)c3c2C)cc1 | -50.7
44 | FC(F)(F)c1cccc(-c2cc(C3CCNCC3)[nH]n2)c1 | -44.3
45 | OC(COc1ccccc1)CN1CCOCC1 (centres unmarked) | 9.83
46 | CN(C(=O)COC(=O)C1CCN(S(=O)(=O)c2cccs2)CC1)c1ccccc1 | -14.1

Row | SMILES | hERG current change (%, negative = inhibition) at 10uM [%]
47 | CCOC(=O)Nc1sc2c(c1C(N)=O)CCC(C)C2 (centres unmarked) | 16.4
48 | COCCCn1c(C(=O)N2CC(C)OC(C)C2)cc2c(=O)n3cccc(C)c3nc21 (centres unmarked) | 0.735
49 | c1ccc(CNc2c3ccccc3nc3ccccc23)cc1 | -77.1
50 | c1ccc(-c2nc(N3CCOCC3)c3ccccc3n2)nc1 | -15.9
51 | COc1ccc(Cl)cc1NC(=O)NCC1CCN(C(=O)OC(C)(C)C)CC1 | 4.67
52 | Clc1ccc(-c2noc(CN3CCOCC3)n2)cc1 | 4.83
53 | Cc1ccc(NC(=O)CNc2ccccc2CN(C)C2CCCCC2)cc1 | -59.1
54 | O=C1CCCC(O)=C1N=Nc1ccc(S(=O)(=O)N2CCOCC2)cc1 | 2.06
55 | N#Cc1ccc(NC(=O)N2CCC(c3nc4c(nnn4Cc4cccc(Cl)c4)c(=O)[nH]3)CC2)cc1 | 3.5
56 | Cc1cc(Cl)ccc1OCC(=O)N/N=C1\CCCc2ccccc21 | -0.309
57 | O=C(NCC1CCCO1)c1c(O)c2cccc3c2n(c1=O)CC3 (centres unmarked) | 10.4
58 | COc1ccccc1NC(=O)C(C)N(C)CCOc1ccccc1 (centres unmarked) | 16.5
59 | Cc1cccn2c(=O)c(C=NCc3ccccc3)c(NCCO)nc12 | 0.417
60 | Cc1cccc(N2CCN(C(=O)CC(NC(=O)c3ccccc3Cl)c3ccccc3)CC2)c1C (centres unmarked) | -59.9
61 | Cc1ccc(C)c2sc(NC(=O)c3nc4ccccc4s3)nc12 | 2.76
62 | COc1cc(SC)ccc1C(=O)NCCNC(=O)c1nonc1N | -6.81
63 | Cc1ccn2c(-c3n[nH]c(=S)n3C)c(C)nc2c1 | 19.6
64 | NC(=O)c1ccsc1NC(=O)CCS(=O)(=O)c1ccc(F)cc1 | -2.69
65 | Cc1ccc(Cl)cc1N1CCN(C(=O)c2ccc(CS(=O)Cc3ccc(Cl)cc3)o2)CC1 (centres unmarked) | 13.9
66 | Cc1c(NC(=O)CSc2nccn2C)c(=O)n(-c2ccccc2)n1C | 10.9
67 | COc1ccc(NC(=O)CN2CCN(c3ccccc3F)CC2)cc1 | -18.1
68 | CN1CCN(CCCNC(=O)C2CCN(c3nnc(-n4cccc4)s3)CC2)CC1 | 20.2
69 | Cc1cccc(Cn2c(N3CCN(CCO)CC3)nc3c2c(=O)[nH]c(=O)n3C)c1 | -23.5

Row | SMILES | hERG current change (%, negative = inhibition) at 10uM [%]
70 | CCCCN(C1CCS(=O)(=O)C1)S(=O)(=O)c1ccc(OC)cc1 (centres unmarked) | -24.5
71 | COC(=O)N/N=C/c1cn(CCOc2ccc(OC)cc2)c2ccccc12 | 16.8
72 | COc1cccc(N2CCN(C3C4CC5CC(C4)CC3C5)CC2)c1 (centres unmarked) | 2.54
73 | Cc1cccc(CN2CCC(CNC(=O)Nc3ccc(F)c(Cl)c3)CC2)c1 | -74.9
74 | Cc1ccc(N(CC(=O)NC2CCCCC2)C(=O)CCC(=O)Nc2nccs2)cc1 | -4.93
75 | COC(=O)[C@H](C)NC(=O)Nc1cc(OC)ccc1OC | -8.76
76 | CCNc1ccc(S(=O)(=O)N(C)C)cc1NCC(=O)Nc1ccc(F)c(Cl)c1 | -4.33
77 | O=S(=O)(Nc1ccc(N2CCOCC2)cc1)c1ccc2ccccc2c1 | 3.3
78 | Cc1ccc(OCCC(=O)Nc2ccc(F)c(F)c2)cc1 | -5.62
79 | COc1ccccc1NC(=O)/C=C/c1ccc2c(c1)OCO2 | -8.32
80 | C=CCc1cc(Cl)ccc1OCCCNC(C)C.O=C(O)C(=O)O | -40.1
81 | CC(=O)c1ccc(N2CCN(C(=O)c3n[nH]c4ccccc34)CC2)cc1 | -34.3
82 | COc1ccc(CNC(=O)OCCN2CCN(S(=O)(=O)c3ccc(C)cc3)CCC2=O)cc1 | -35.9
83 | CC1(c2ccc(Cl)cc2)NC(=O)N(CC(=O)N2CCN(S(=O)(=O)c3ccccc3)CC2)C1=O (centres unmarked) | -50
84 | CC(C(=O)Nc1ccc(Cl)cc1Cl)N1CC=C(c2ccccc2)CC1 (centres unmarked) | -28.1
85 | O=C(Nc1ccccc1)N(CCCN1CCOCC1)Cc1ccccc1F | -20.6
86 | COc1ccc(CC(C)N2CCN(c3ccccc3)CC2)cc1OC (centres unmarked) | -64
87 | CCn1cc(C(=O)NC(C)C)c(=O)c2cc(F)c(N3CCN(C(=O)c4ccco4)CC3)cc21 | -34.6
88 | CCCN(CC(=O)Nc1c(C)cccc1CC)C(=O)SCC | 10
89 | Cc1cc2oc(=O)cc(C)c2c(=O)o1 | -65.8
